Our source for the inhibition values is ChEMBL document CHEMBL3433997, “St. Jude Leishmania screening dataset” (2016).

A word on the inhibition: it is the relative decrease from the control value, in per cent.

Molecules are shown by their SMILES.

Common to all, as to assay type: functional
In experiment [1] the target is Solute carrier family 2, facilitated glucose transporter member 1 (Homo sapiens) (UniProt P11166). As to the kind of experiment: ST_JUDE_LEISH: Cytotoxicity at 2uM final concentration against transgenic Leishmania Mexicana promastigotes LmGLUT1 that are glucose transport deficient and complemented with the human glucose transporter GLUT1. Activity is measured by DNA content using SYBR green in vitro.
Sequence of Solute carrier family 2, facilitated glucose transporter member 1 (Homo sapiens) (P11166 whole entry): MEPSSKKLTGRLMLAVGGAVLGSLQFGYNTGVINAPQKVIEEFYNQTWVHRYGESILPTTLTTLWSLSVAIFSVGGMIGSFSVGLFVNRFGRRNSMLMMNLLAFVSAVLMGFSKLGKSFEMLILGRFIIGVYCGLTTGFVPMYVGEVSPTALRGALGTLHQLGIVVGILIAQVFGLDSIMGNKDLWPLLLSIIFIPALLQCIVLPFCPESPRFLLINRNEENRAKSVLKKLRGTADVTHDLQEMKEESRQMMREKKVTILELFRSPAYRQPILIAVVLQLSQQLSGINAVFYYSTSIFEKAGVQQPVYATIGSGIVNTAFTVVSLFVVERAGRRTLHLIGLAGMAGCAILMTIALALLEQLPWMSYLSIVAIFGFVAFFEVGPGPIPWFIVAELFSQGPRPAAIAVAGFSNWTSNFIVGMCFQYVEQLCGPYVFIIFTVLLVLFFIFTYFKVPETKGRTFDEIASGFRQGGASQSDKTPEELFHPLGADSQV

In experiment [2] the target is Hexose transporter 1 (Plasmodium falciparum) (UniProt O97467). As to the kind of experiment: ST_JUDE_LEISH: Cytotoxicity at 2uM final concentration against transgenic Leishmania Mexicana promastigotes LmPfHT that are glucose transport deficient and complemented with the Plasmodium falciparum hexose transporter. Activity is measured by DNA content using SYBR green in vitro.

For experiment [3], the target named is Glucose transporter (Leishmania mexicana) (UniProt O61059). As to the kind of experiment: ST_JUDE_LEISH: Cytotoxicity at 2uM final concentration against transgenic Leishmania Mexicana promastigotes LmGT2 that are glucose transport deficient and complemented with the L. Mexicana glucose transporter 2. Activity is measured by DNA content using SYBR green in vitro.

Take `Cc1cccc2nc(-c3cccc(-c4cccc(NC(=O)c5ccncc5)c4)c3)[nH]c12`: the inhibition in experiment [1] came out at 3.32%; in experiment [2], 3.01%; in experiment [3] it was 4.27%.

Take `NC(=S)Cc1ccc2c(c1)OCO2`: the inhibition in experiment [1] was -0.08%; in experiment [2], -0.33%; in experiment [3] it was -0.59%.

`Cc1nnc(N2C(=N)SC(=Cc3ccc(-c4ccc(OC(F)(F)F)cc4)o3)C2=O)s1`: the inhibition in experiment [1] turned out to be 4.77%; in experiment [2] it was 2.59%; in experiment [3] it was 3.61%.

Take `COc1ccc2nccc([C@@H](O)CN3CCC(NCCOc4ccc(F)cc4F)CC3)c2c1`: the inhibition in experiment [1] was 7.55%; in experiment [2], 6.58%; in experiment [3], -1.61%.

With `Cc1cc(Br)c(OCCCON2C(=N)N=C(N)NC2(C)C)c(Br)c1`, the inhibition in experiment [1] worked out at 2.66%; in experiment [2], 4.88%; in experiment [3] it was 1.2%.

As to `COc1cccc2c(NN=Cc3ccccc3Cl)cc(C)nc12`, the results for the inhibition in experiment [1], in experiment [2] and in experiment [3] were 48%, 63.1% and 21.7%, respectively.

`CCn1c(-c2nonc2N)nc2cnc(Oc3cccc(NC(=O)c4ccc(OCCN5CCCC5)cc4)c3)cc21`: the inhibition in experiment [1] is 7.41%; in experiment [2], 9.98%; in experiment [3], 7.84%.

In the case of `CS(=O)(=O)CCNCc1cccc(-c2cc3c(Nc4ccc(OCc5ccccc5)cc4)ncnc3cn2)c1`, the values for the inhibition in experiment [1], in experiment [2] and in experiment [3] were 13.7%, 10.7% and 6.71%, respectively.

Take `CC[C@H]1CN(Cc2ccco2)CC[C@H]1CCCc1ccnc2ccc(O)cc12`: the inhibition in experiment [1] is 4.7%; in experiment [2], 4.86%; in experiment [3], 4.42%.

`CC(C)NCc1cccc(-c2cccc(NC(=O)c3cccc(Cl)c3)c2)c1`: the inhibition was -0.03% in experiment [1], 0.9% in experiment [2] and 4.05% in experiment [3].

For the compound `Cc1ccc2c(=O)c3cc(C)ccc3[nH]c2c1`, the inhibition was found to be 3.4% in experiment [1], 0.93% in experiment [2] and 0.54% in experiment [3].

For the compound `c1ccc2c(c1)CN(CC1CCOCC1)CC1(CCN(Cc3c[nH]c4cnccc34)CC1)O2`, the inhibition in experiment [1] amounted to 0.57%; in experiment [2], 1.23%; in experiment [3] it was 0.88%.

With `Cc1cc(N2CCOCC2)nc2ccc(NC(=O)c3ccc(Cl)c([N+](=O)[O-])c3)cc12`, the inhibition was 5.45% in experiment [1], 3.08% in experiment [2] and 2.75% in experiment [3].
